Compounds with a hit are over-represented: about 2.5% of the library has one in this group of screens.
GALK inh: GALK (human) enzyme inhibition; P51570; recombinant GALK, Kinase-Glo ATP luminescence, 1 h; Potency, µM (titrated, usually from 57.5 µM), for inactives: at the top dose activity, negative = inhibition, usual class: inhibitors; 44,000 tested, under 10 active;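 note: plate controls were full GALK reaction for no effect and reaction lacking GALK for full effect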
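5 nM GALK; 35 uM ATP; 100 uM D-galactose; 20 mM HEPES pH 8.0, 5 mM MgCl2, 60 mM NaCl, 1 mM DTT, 0.01% BSA; 1 h RT; Kinase-Glo Plus luminescence.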
NTMT1 inh: inhibitors of human N-terminal methyltransferase NTMT1 | NTMT1 MTase-Glo SAH luminescence, purified enzyme | AID 1645870 | 59,000 tested, 2.5% active | Potency, µM (highest dose often 114 µM), for inactives: at the top dose activity change, negative = inhibition, hits mostly inhibitors;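 note: potency is the fitted concentration of half-maximal effect; plate controls were DMSO vehicle for no effect and no enzyme for full effect; nearly all actives have a fitted effect of over 65% in size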
Target sequence (Q9BV86 whole entry, looked up): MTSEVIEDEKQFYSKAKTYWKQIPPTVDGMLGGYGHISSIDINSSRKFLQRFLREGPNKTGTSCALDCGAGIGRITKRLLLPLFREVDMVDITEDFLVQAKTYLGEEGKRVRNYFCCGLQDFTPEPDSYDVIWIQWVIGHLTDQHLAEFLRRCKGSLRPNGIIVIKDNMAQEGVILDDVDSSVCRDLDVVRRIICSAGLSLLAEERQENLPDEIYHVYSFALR
FH mod: Identification of activators of human fumarate hydratase by quantitative high-throughput screening. Potency, µM (series often up to 79.9 µM), for the others: at the highest dose activity change, negative = inhibition, most hits filed as inhibitors. 54,000 tested, 0.22% active. Fumarate hydratase, mitochondrial (Homo sapiens), P07954. FH coupled MDH/diaphorase resazurin fluorescence, 15 min; note: potency is the fitted concentration of half-maximal effect; % is set by controls: 0 for no effect and ±100 for the full control effect; the screen sought activators but most active calls are inhibition curves; nearly all actives have a fitted effect of over 45% in size
Target sequence (P07954 whole entry, looked up): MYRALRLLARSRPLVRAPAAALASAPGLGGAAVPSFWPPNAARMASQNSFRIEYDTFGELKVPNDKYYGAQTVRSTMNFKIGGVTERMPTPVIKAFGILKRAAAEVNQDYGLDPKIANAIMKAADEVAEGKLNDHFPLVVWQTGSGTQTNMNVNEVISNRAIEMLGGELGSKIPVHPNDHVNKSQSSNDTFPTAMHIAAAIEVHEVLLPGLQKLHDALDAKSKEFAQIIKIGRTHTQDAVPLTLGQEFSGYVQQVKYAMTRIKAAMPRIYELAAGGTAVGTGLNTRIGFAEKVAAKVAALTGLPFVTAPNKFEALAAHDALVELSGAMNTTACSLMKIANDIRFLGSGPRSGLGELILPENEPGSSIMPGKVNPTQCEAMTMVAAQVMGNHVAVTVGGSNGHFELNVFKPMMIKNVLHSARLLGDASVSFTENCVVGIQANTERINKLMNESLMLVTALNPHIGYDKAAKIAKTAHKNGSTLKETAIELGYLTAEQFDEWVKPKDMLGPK
HTT-AS act: activates huntingtin-antisense promoter activity; HEK293 HTT-AS promoter firefly luciferase reporter, 24 h; response scale: percent change from vehicle, -100% = no light; 48,000 tested, 0.24% active; Potency, µM (top dose mostly 57.5 µM), for inactives: at the top dose activity change, positive = activation, usual class: activators; note: potency is the fitted concentration of half-maximal effect; nearly all actives have a fitted effect of over 55% in size
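HEK293 luciferase promoter-reporter cells (2,500/well) plated 24 h, then compounds added at up to 57.5 uM final for 24 h at 37 °C. Firefly luminescence by Dual-Glo, normalized to vehicle (0%) and zero RLU (-100%).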
HTT prom inh: inhibitors of huntingtin promoter activity. HEK293 HTT promoter firefly luciferase reporter, 24 h. Potency, µM (highest dose often 57.5 µM), for the others: at the highest dose activity change, negative = inhibition, actives largely listed as inhibitors. 48,000 tested, 0.93% active. AID 1508623; note: potency is the fitted concentration of half-maximal effect; nearly all actives have a fitted effect of over 50% in size
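Luminescence was read after Dual-Glo reagent and a 10 min room-temperature incubation. Values were normalized to vehicle (0% activity) and zero RLU (-100% activity). Reporter HEK293 cells had been exposed to compounds (up to 57.5 uM final) for 24 h.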
Numbers without * were called inactive; ? = inconclusive; nt = not tested or not shown; ! = not confirmed by another sample; [ ] = remark or other dose. Calls come from the whole dose curve; as a rule, active = well fitted curve in the direction sought with a large enough effect; inconclusive = small, poorly fitted or top-dose-only effect, or another doubt; inactive = no such curve, though single readings can be large; an effect the other way counts as inactive or inconclusive.

SMILES	GALK inh	NTMT1 inh	FH mod	HTT-AS act	HTT prom inh
COc1cc(C(=O)NC2CCN(C)CC2)ccc1Nc1ncc2c(n1)N(C1CCCC1)CC(F)(F)C(=O)N2C	nt	28.2µM*	-1.6%	nt	nt
COc1ccc(CC(=O)Nc2sc3c(c2C(=O)Nc2cccc(Cl)c2)CCCCC3)cc1	0.0%	19.4%	?	-79.3%	?
O=C(Nc1sc2c(c1C(=O)Nc1cccc(Cl)c1)CCCC2)c1cccs1	2.3%	25.1µM*	8.7%	-31.3%	-11.4%
O=c1c(O)c(-c2ccc(O)c(O)c2)oc2cc(O)cc(O)c12	nt	?	?	-6.5%	-12.1%
CC(C)CCC[C@@H](C)[C@H]1CC[C@H]2[C@@H]3CC=C4C[C@@H](OC(=O)NCCN(C)C)CC[C@]4(C)[C@H]3CC[C@]12C	nt	22.4µM*	-20.2%	nt	nt
COc1ccc(S(=O)(=O)N[C@@H](CNc2nc(C)nc(N3CCC(c4ccc5c(n4)NCCC5)CC3)c2C)C(=O)O)cc1	nt	8.5%	nt	nt	nt
Fc1cc(Cl)cc(-c2ccc(CNc3nc(-c4ccccc4C(F)(F)F)nc4ccccc34)cc2)c1	nt	8.9%	nt	nt	nt
COc1ccc(C)cc1NC(=O)c1ccc2c(=O)n3c(nc2c1)CCCCC3	1.3%	79.4µM*	-1.1%	-14.1%	-15.2%
O=C(Nc1onc2c1CCCC2)c1ccc(Cl)cc1	4.7%	-6.4%	-16.4%	?	61.8%
O=C(CSc1nnc2[nH]c(=O)cc(-c3ccccc3)n12)Nc1ccccc1C(F)(F)F	0.9%	-10.1%	8.0%	11.2µM*	46.3%
COc1ccc(C2N=C(Nc3nc4ccccc4o3)NC3=C2C(=O)CCC3)cc1 (stereo unspecified)	nt	9.2%	nt	nt	nt
CC[C@H](C)/C=C(C)/C=C/C1=CC2=C(Cl)C(=O)[C@](C)(O)[C@H](OC(C)=O)[C@H]2CO1	nt	?	-11.7%[53.3 µM]	nt	nt
COc1cccc(C2=CC(c3ccccc3F)n3ncc(C(=O)Nc4ccc(F)cc4)c3N2)c1 (stereo unspecified)	2.7%	22.4µM*	-26.2%	-31.4%	?
Cc1ccn2c(Nc3ccc4c(c3)OCCO4)c(-c3cccs3)nc2c1	-8.0%	12.6µM*	-14.3%	?	17.3%
CC(C)(C)c1ccc(C(=O)Nc2ccc3nc(SCC(=O)N4CCCC4)sc3c2)cc1	3.3%	-5.8%	?	-86.0%	14.1µM*
CC(C)[C@@H](C)/C=C/[C@@H](C)[C@H]1CC[C@H]2C3=CC=C4C[C@@H](O)CC[C@]4(C)C3=CC[C@]12C	nt	-7.5%[57.5 µM]	?	nt	nt
O=c1c(-c2ccc(O)cc2)coc2cc(O)cc(O)c12	nt	70.8µM*!	?	?	14.4%
CCN(CCN(C)C)C(=O)CNCc1cc(C(N)=O)ccn1	nt	6.8%[57.5 µM]	?	nt	nt
CCN(Cc1ccccc1)S(=O)(=O)c1cc(C(=O)Nc2cc(Cl)cc(Cl)c2)ccc1F	2.0%	10.3%	-26.4%	-45.4%	25.1µM*
COc1ccc(CN2CCc3c(c(=O)n4ncc(C(=O)N5CCN(c6ccccc6OC)CC5)c4n3C)C2)cc1	-1.5%	17.5%	8.7%	-87.6%	1.78µM*
CC(C)CCNC(=O)C1CCN(C(=O)c2cc3sccc3n2Cc2ccc(Cl)cc2)CC1	4.4%	2.6%	-20.9%	-62.1%	25.1µM*
COc1ccc(N2CCN(C(=O)c3ccc4nc(N5CCC(C)CC5)sc4c3)CC2)cc1	-9.4%	1.5%	-6.4%	-72.0%	2.24µM*
COc1cc(-c2nc3sccn3c2Nc2c(C)cccc2C)ccc1O	-1.3%	?	15.8µM*	-3.9%	-2.4%
CN1CCN(c2ccc3nc(-c4cc(C(C)(C)C)c(OCCCC(=O)NCCCN=[N+]=[N-])c(C(C)(C)C)c4)[nH]c3c2)CC1	nt	0.5%	nt	nt	nt
COc1cc(C(=O)NC2CCN(C)CC2)c(F)cc1Nc1ncc2c(n1)N(C1CCCC1)CC(F)(F)C(=O)N2C	nt	28.2µM*	-6.5%	nt	nt
SMILES	GALK inh	NTMT1 inh	FH mod	HTT-AS act	HTT prom inh
N#Cc1ccccc1CCc1nc2ncc(Br)cc2[nH]1	nt	16.3%	nt	nt	nt
O=c1cc(-c2ccc(O)c(O)c2)oc2cc(O)cc(O)c12	nt	31.6µM*!	-8.4%[53.3 µM]	?	48.3%
COc1ccc(Nc2ncnc3c2cnn3-c2cc(Cl)ccc2C)cc1OC	4.7%	?	-14.6%	0.4%	-29.9%
CC(=O)O[C@H]1CC[C@@]2(CI)C(=CC[C@@H]3[C@@H]2CC[C@]2(C)[C@@H]([C@H](C)CCCC(C)C)CC[C@@H]32)C1	nt	-3.0%[12.6 µM]	10.3%[13.5 µM]	nt	nt
CC(C)c1ccccc1-c1nc2c(c(NCc3ccc(-c4cccnc4)cc3)n1)CCNC2	nt	-0.4%	nt	nt	nt
CNc1nnc(-c2cccc3ccccc23)o1	nt	-1.2%	nt	nt	nt
Cc1ccc(CCNC(=O)c2c[nH]c3ccc(S(=O)(=O)Nc4cccc(C(F)(F)F)c4)cc3c2=O)cc1	-1.0%	13.8%	-15.2%	-43.4%	15.8µM*
Oc1cccc2cc(N3CCCC3)cnc12	nt	9.7%	nt	nt	nt
CC(C)CCNC(=O)c1c[nH]c2ccc(S(=O)(=O)Nc3cccc(C(F)(F)F)c3)cc2c1=O	0.3%	2.4%	-19.2%	-40.1%	?
CCc1ccc(/C=C2/SC(=S)NC2=O)cc1	nt	-3.1%	15.8µM*	nt	nt
CC(=O)Nc1sc2c(c1-c1ccc3c(c1)OCO3)CCNC2	nt	5.1%[57.5 µM]	nt	nt	nt
Cc1ccc(OCCn2c(CCNC(=O)OC(C)(C)C)nc3ccccc32)cc1	nt	2.4%	nt	nt	nt
Cc1ccc(-c2nn3c(C)nnc3s2)cc1NCc1ccc(-c2cccc(Cl)c2)o1	nt	9.0%	nt	nt	nt
COCCNc1cc(NC(=O)N2CCCc3cc(CN4CCN(C)CC4=O)c(C=O)nc32)ncc1C#N	nt	19.9%[29.8 µM]	nt	nt	nt
O=C(O)CCCCN(CCc1ccccc1OCc1ccc(CCc2ccccc2)cc1)Cc1ccc(C(=O)O)cc1	nt	-6.3%	nt	nt	nt
Cc1cc(N2CCC(C)CC2)nc2ccc(NC(=O)CCC(=O)N3CCN(c4cccc(C(F)(F)F)c4)CC3)cc12	-6.7%	-0.1%	0.8%	-8.5%	?
COc1cccc(CSc2nc3n(n2)C(c2ccc(C(=O)O)cc2)C(C(=O)Nc2ccccc2)=C(C)N3)c1 (stereo unspecified)	-0.9%	44.7µM*	-4.1%	6.2%	12.9%
CCOCCCNC(=O)c1c[nH]c2ccc(S(=O)(=O)Nc3cccc(Cl)c3C)cc2c1=O	0.0%	89.1µM*	-24.4%	-27.1%	-22.5%
Cn1ccc(NC(=O)c2cc(Oc3ccc(C(=O)N4CCC4)c(F)c3)c3c(c2)OC(C)(C)C3)n1	nt	14.3%[57.5 µM]	1.8%	nt	nt
Cc1ccc(Cl)cc1N1CCN(CCNC(=O)Nc2ccccc2Cl)CC1	3.8%	89.1µM*	-29.1%	-34.2%	?
Cc1cc(=O)n(CC(=O)N2CCN(c3ccccc3F)CC2)c2c1c(C)nn2C	2.0%	-4.2%	1.9%	-54.2%	20µM*
CC(=O)c1ccc(N2CCN(C(=O)Nc3ccc(C(C)C)cc3)CC2)cc1	0.2%	-2.2%	-16.8%	-58.5%	22.4µM*
CCCc1nnc(NC(=O)c2cc(=O)c3ccccc3o2)s1	3.1%	1.5%	-3.2%	3.98µM*	47.5%
Cc1ccc(NS(=O)(=O)c2cc(Br)cc3c2N(C(=O)C2CC2)CC3)cc1C	0.0%	0.8%	-8.8%	-61.8%	5.62µM*
O=C(Nc1ccc(OC(F)(F)Cl)cc1)c1cnc(N2CC[C@@H](O)C2)c(-c2ccn[nH]2)c1	nt	-5.2%	nt	nt	nt

Assay outcomes as filed in PubChem BioAssay.
